Read-out in assay [1]: Tumor necrosis factor receptor superfamily member 6 (Homo sapiens) (UniProt P25445)
The assay can be described thus: LTEA_HepaRG_FAS: Life Technologies and Expression Analysis (LTEA) Assay for Fas cell surface death receptor (FAS) using HepaRG (AID 2283447). The note with it: mRNA level, 48 h; actives raise or lower the signal. In short, it runs like this:
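FAS transcript level was measured by TaqMan qRT-PCR against three housekeeping genes after 48 h chemical exposure. Cells were HepaRG, 0.5% DMSO vehicle, with a top concentration of 100 uM and half-log dilutions over eight points, in duplicate.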

Read-out in assay [2]: Fatty acid synthase (Homo sapiens) (UniProt P49327)
As to the kind of experiment: LTEA_HepaRG_FASN: Life Technologies and Expression Analysis (LTEA) Assay for Fatty Acid Synthase (FASN) using HepaRG (AID 2283448). The conditions noted are these: mRNA level, 48 h; actives raise or lower the signal. The essentials: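 Cells were plated, cultured 48 h, switched to serum-free induction medium, then dosed in duplicate (max 100 uM, half-log dilutions, 0.5% DMSO) for 48 h. RNA was then isolated and FASN quantified by qRT-PCR.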

Read-out in assay [3]: Cyclin D2 (CCND2), CCND2 (gene 894)
As to the kind of experiment: LTEA_HepaRG_CCND2: Life Technologies and Expression Analysis (LTEA) Assay for Cyclin D2 (CCND2) using HepaRG (AID 2283449). The conditions noted are these: mRNA level, 48 h; actives raise or lower the signal. In short, it runs like this:
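CCND2 transcript levels, quantified by qRT-PCR and normalised to three housekeeping genes, were fitted bidirectionally against 0.5% DMSO. HepaRG cultures were dosed 48 h in duplicate with an 8-point half-log series up to 100 uM.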

Read-out in assay [4]: Cyclin Dependent Kinase Inhibitor 1A (CDKN1A), CDKN1A (gene 1026)
The assay can be described thus: LTEA_HepaRG_CDKN1A: Life Technologies and Expression Analysis (LTEA) Assay for Cyclin Dependent Kinase Inhibitor 1A (CDKN1A) using HepaRG (AID 2283450). The conditions noted are these: mRNA level, 48 h; actives raise or lower the signal. The essentials:
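Read-out is CDKN1A mRNA by TaqMan qRT-PCR, normalized to three housekeeping genes and fitted in both directions against the DMSO baseline. Human HepaRG cells were treated 48 h with test chemicals up to 100 uM in half-log steps, 0.5% DMSO.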

Read-out in assay [5]: Cyclin D1 (CCND1), CCND1 (gene 595)
As to the kind of experiment: LTEA_HepaRG_CCND1: Life Technologies and Expression Analysis (LTEA) Assay for Cyclin D1 (CCND1) using HepaRG (AID 2283451). The conditions noted are these: mRNA level, 48 h; actives raise or lower the signal. In short, it runs like this: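 HepaRG plated 48 h, medium switched to serum-free induction medium, chemicals added in duplicate (top 100 uM, half-log steps, 0.5% DMSO) for 48 h, cells lysed, RNA measured by TaqMan qRT-PCR.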

Read-out in assay [6]: catalase (CAT), CAT (gene 847)
As to the kind of experiment: LTEA_HepaRG_CAT: Life Technologies and Expression Analysis (LTEA) Assay for catalase (CAT) using HepaRG (AID 2283452). The note with it: mRNA level, 48 h; actives raise or lower the signal. The essentials:
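Expression of CAT was quantified by TaqMan qRT-PCR with ACTB/GAPDH/POLR2A normalization after 48 h chemical exposure of HepaRG. Eight-point half-log series, top 100 uM, in 0.5% DMSO; gain or loss fitted against vehicle.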

Read-out in assay [7]: flavin-containing dimethylaniline monooxygenases 3 (FMO3), FMO3 (gene 2328)
The assay can be described thus: LTEA_HepaRG_FMO3: Life Technologies and Expression Analysis (LTEA) Assay for flavin-containing dimethylaniline monooxygenases 3 (FMO3) using HepaRG (AID 2283453). The conditions noted are these: mRNA level, 48 h; actives raise or lower the signal. In short, it runs like this: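 FMO3 transcript quantified by TaqMan qRT-PCR against three housekeeping genes after 48 h chemical exposure of HepaRG cells. Eight-point half-log series, top 100 uM, 0.5% DMSO vehicle; phenobarbital 1mM induction control; up- or down-regulation fitted.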

Read-out in assay [8]: Cytochrome P450 (CYP1A1), CYP1A1 (gene 1543)
The assay can be described thus: LTEA_HepaRG_CYP1A1: Life Technologies and Expression Analysis (LTEA) Assay for Cytochrome P450 (CYP1A1) using HepaRG (AID 2283454). The note with it: mRNA level, 48 h; actives raise or lower the signal. The essentials: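 HepaRG, 48 h post-plating switched to serum-free induction medium; 8-pt conc-response (top 100 uM, half-log, 0.5% DMSO), duplicates, 48 h. Lysis in RLT, TaqMan qRT-PCR for CYP1A1; gain or loss vs DMSO.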

Read-out in assay [9]: CFLAR gene, CFLAR (gene 8837)
The assay can be described thus: LTEA_HepaRG_CFLAR: Life Technologies and Expression Analysis (LTEA) Assay for CFLAR gene using HepaRG (AID 2283455). The note with it: mRNA level, 48 h; actives raise or lower the signal. In short, it runs like this: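 Transcript level by qRT-PCR (normalized to ACTB, GAPDH and POLR2A) after 48 h chemical exposure of HepaRG cells, top concentration 100 uM with half-log steps, 0.5% DMSO vehicle, duplicates; fitted bidirectionally against DMSO baseline.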

Read-out in assay [10]: Forkhead box O1 (FOXO1), FOXO1 (gene 2308)
As to the kind of experiment: LTEA_HepaRG_FOXO1: Life Technologies and Expression Analysis (LTEA) Assay for Forkhead box O1 (FOXO1) using HepaRG (AID 2283456). The note with it: mRNA level, 48 h; actives raise or lower the signal. The essentials:
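FOXO1 transcript quantified by qRT-PCR after 48 h chemical exposure (top 100 uM, half-log steps, 0.5% DMSO) of HepaRG cells, housekeeping-normalized (ACTB/GAPDH/POLR2A). Changes fitted in both directions relative to vehicle.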

Read-out in assay [11]: growth arrest and DNA damage 45 (GADD45A), GADD45A (gene 1647)
As to the kind of experiment: LTEA_HepaRG_GADD45A: Life Technologies and Expression Analysis (LTEA) Assay for growth arrest and DNA damage 45 (GADD45A) using HepaRG (AID 2283458). The note with it: mRNA level, 48 h; actives raise or lower the signal. In short, it runs like this: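 Transcript induction or loss, quantified by TaqMan qRT-PCR against three housekeeping genes, is the read-out. HepaRG cells received chemicals for 48 h across eight half-log concentrations from 100 uM in 0.5% DMSO; gain and loss fitted relative to DMSO.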

Read-out in assay [12]: Forkhead box O3 (FOXO3), FOXO3 (gene 2309)
The assay can be described thus: LTEA_HepaRG_FOXO3: Life Technologies and Expression Analysis (LTEA) Assay for Forkhead box O3 (FOXO3) using HepaRG (AID 2283459). The conditions noted are these: mRNA level, 48 h; actives raise or lower the signal. The essentials: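 FOXO3 transcript measured by qRT-PCR (normalized to ACTB, GAPDH, POLR2A) after 48 h exposure of HepaRG cells in serum-free induction medium. Duplicates, eight half-log concentrations up to 100 uM, 0.5% DMSO; gain or loss fitted against DMSO.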

Read-out in assay [13]: ABC Transporter (ABCB1), ABCB1 (gene 5243)
As to the kind of experiment: LTEA_HepaRG_ABCB1: Life Technologies and Expression Analysis (LTEA) Assay for ABC Transporter (ABCB1) using HepaRG (AID 2283460). The note with it: mRNA level, 48 h; actives raise or lower the signal. In short, it runs like this: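 ABCB1 transcript level measured by TaqMan qRT-PCR against three housekeeping genes after 48 h chemical exposure of differentiated HepaRG cells. Top concentration 100 uM, half-log steps, eight points, 0.5% DMSO vehicle; bidirectional fit relative to DMSO.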

Read-out in assay [14]: growth arrest and DNA damage 45 (GADD45B), GADD45B (gene 4616)
The assay can be described thus: LTEA_HepaRG_GADD45B: Life Technologies and Expression Analysis (LTEA) Assay for growth arrest and DNA damage 45 (GADD45B) using HepaRG (AID 2283461). The conditions noted are these: mRNA level, 48 h; actives raise or lower the signal. The essentials:
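HepaRG, ~100,000 cells/well, 48 h plating; serum-free induction medium; cpd 100 uM top, half-log x8, 0.5% DMSO, duplicate, 48 h; lysis in RLT, RNA isolation, qRT-PCR; norm ACTB/GAPDH/POLR2A; bidirectional fit vs DMSO.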

Read-out in assay [15]: ABC Transporter (ABCC3), ABCC3 (gene 8714)
The assay can be described thus: LTEA_HepaRG_ABCC3: Life Technologies and Expression Analysis (LTEA) Assay for ABC Transporter (ABCC3) using HepaRG (AID 2283462). The conditions noted are these: mRNA level, 48 h; actives raise or lower the signal. In short, it runs like this: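 Human HepaRG, 48 h dosing, 8-pt half-log series from 100 uM, 0.5% DMSO vehicle, duplicates. ABCC3 mRNA by TaqMan qRT-PCR, housekeeping-normalized; bidirectional curve fit vs DMSO.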

Read-out in assay [16]: Broad substrate specificity ATP-binding cassette transporter ABCG2 (Homo sapiens) (UniProt Q9UNQ0)
The assay can be described thus: LTEA_HepaRG_ABCG2: Life Technologies and Expression Analysis (LTEA) Assay for ABC Transporter (ABCG2) using HepaRG (AID 2283465). The conditions noted are these: mRNA level, 48 h; actives raise or lower the signal. The essentials: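 ABCG2 transcript was quantified by TaqMan qRT-PCR against three housekeeping genes in HepaRG cells. Cells were treated in duplicate for 48 h across an 8-point half-log series up to 100 uM, with 0.5% DMSO vehicle. Gain or loss versus DMSO was fit.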

A short description of assay [17]: CEETOX_H295R_PROG: CeeTox H295R High-throughput Steroidogenesis Assay for Progesterone (PROG) (AID 2283442).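 For AC50: human H295R adrenal cells primed with 10 µM forskolin before dosing; progesterone secreted into medium by H295R cells measured by HPLC-MS/MS.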 The note with it: actives raise or lower the signal. In short, it runs like this: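 Steps: seed H295R cells and let them adhere overnight; prime 48 h with 10 uM forskolin; dose with compound in DMSO at 0.1% final for 48 h; extract medium steroids with MTBE; measure progesterone by LC-MS/MS. MTT viability was run in the same wells.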

Read-out in assay [18]: ABC Transporter (ABCB11), ABCB11 (gene 8647)
The assay can be described thus: LTEA_HepaRG_ABCB11: Life Technologies and Expression Analysis (LTEA) Assay for ABC Transporter (ABCB11) using HepaRG (AID 2283463). The conditions noted are these: mRNA level, 48 h; actives raise or lower the signal. In short, it runs like this:
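ABCB11 transcript levels quantified by TaqMan qRT-PCR against three housekeeping genes after 48 h chemical exposure of HepaRG cultures. Concentrations up to 100 uM in half-log steps, 0.5% DMSO vehicle; both induction and suppression scored.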

Read-out in assay [19]: ABC Transporter (ABCC2), ABCC2 (gene 1244)
As to the kind of experiment: LTEA_HepaRG_ABCC2: Life Technologies and Expression Analysis (LTEA) Assay for ABC Transporter (ABCC2) using HepaRG (AID 2283464). The note with it: mRNA level, 48 h; actives raise or lower the signal. The essentials:
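HepaRG, 48 h post-plating; serum-free induction medium; cpd 8-pt, 100 uM top, half-log, 0.5% DMSO, duplicate, 48 h. Readout: ABCC2 mRNA by qRT-PCR, norm. ACTB/GAPDH/POLR2A. Bidirectional fit vs DMSO baseline.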

Activity calls are given as the source filed them. Rule for the calls: active = hit-call score of the fitted dose curve at least 0.9, where 1 is the maximum; inactive = score below 0.9.

Sequence of Fatty acid synthase (Homo sapiens) (P49327 whole entry, looked up): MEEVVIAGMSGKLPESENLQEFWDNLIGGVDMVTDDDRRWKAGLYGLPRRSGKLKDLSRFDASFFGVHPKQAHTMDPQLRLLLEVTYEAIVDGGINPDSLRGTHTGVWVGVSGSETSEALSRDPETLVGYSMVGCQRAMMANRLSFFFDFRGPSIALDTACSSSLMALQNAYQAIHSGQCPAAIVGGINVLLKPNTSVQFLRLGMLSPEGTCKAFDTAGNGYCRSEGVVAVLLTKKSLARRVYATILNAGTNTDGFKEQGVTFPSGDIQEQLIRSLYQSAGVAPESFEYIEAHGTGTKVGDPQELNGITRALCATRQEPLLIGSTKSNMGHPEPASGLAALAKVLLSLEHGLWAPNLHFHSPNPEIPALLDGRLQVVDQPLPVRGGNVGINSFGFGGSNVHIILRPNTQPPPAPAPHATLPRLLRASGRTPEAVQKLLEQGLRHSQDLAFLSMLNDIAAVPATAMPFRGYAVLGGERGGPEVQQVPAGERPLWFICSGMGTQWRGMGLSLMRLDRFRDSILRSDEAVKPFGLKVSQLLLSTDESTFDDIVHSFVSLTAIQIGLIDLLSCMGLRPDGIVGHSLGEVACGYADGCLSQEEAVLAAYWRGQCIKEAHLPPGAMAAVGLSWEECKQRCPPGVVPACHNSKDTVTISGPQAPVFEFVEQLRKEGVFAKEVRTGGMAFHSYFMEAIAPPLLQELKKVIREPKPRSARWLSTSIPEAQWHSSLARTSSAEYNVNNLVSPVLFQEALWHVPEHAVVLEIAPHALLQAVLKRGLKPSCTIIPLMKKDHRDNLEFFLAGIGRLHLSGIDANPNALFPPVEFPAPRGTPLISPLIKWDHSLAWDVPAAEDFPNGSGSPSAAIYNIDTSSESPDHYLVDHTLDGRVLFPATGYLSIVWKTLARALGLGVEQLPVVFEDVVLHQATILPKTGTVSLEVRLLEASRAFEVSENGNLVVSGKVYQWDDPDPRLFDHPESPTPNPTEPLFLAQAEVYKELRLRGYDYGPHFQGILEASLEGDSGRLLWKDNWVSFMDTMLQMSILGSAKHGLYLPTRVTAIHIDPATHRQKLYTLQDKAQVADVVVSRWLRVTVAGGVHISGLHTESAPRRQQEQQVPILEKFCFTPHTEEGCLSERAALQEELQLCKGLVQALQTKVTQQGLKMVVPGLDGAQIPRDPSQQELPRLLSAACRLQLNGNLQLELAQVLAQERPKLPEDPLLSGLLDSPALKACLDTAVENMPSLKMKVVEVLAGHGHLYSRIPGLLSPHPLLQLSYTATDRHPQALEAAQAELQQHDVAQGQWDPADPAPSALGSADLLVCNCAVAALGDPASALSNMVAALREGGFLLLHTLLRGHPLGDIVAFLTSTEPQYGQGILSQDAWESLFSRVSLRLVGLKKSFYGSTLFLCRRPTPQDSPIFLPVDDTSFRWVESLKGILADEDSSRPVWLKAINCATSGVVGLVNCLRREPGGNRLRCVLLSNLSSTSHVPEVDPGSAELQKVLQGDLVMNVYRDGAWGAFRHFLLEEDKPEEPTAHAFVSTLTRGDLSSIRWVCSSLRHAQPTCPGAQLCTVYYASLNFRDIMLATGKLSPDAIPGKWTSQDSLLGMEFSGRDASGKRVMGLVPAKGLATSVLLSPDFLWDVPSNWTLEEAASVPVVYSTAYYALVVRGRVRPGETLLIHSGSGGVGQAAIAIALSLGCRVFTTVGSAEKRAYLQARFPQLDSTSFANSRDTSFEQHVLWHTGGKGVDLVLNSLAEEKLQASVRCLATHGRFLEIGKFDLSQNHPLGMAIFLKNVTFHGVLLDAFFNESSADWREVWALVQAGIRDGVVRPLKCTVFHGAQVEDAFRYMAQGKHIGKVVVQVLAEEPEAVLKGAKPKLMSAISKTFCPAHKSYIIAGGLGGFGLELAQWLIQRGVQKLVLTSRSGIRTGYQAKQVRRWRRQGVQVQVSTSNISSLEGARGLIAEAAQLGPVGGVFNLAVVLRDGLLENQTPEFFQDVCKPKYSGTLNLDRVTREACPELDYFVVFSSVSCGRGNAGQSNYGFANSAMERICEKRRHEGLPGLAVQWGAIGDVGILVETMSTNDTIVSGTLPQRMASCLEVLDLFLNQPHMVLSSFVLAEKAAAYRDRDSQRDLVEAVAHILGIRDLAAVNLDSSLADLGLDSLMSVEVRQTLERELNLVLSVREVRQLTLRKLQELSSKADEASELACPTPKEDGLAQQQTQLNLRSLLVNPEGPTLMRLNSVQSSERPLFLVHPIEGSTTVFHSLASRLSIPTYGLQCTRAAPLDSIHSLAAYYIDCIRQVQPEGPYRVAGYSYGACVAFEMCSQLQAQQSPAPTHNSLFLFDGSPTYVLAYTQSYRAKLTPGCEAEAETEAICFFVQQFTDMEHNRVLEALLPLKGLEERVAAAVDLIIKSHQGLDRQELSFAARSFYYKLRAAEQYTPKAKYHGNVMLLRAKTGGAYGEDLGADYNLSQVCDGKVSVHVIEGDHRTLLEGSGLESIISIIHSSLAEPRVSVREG
Sequence of Broad substrate specificity ATP-binding cassette transporter ABCG2 (Homo sapiens) (Q9UNQ0 whole entry, looked up): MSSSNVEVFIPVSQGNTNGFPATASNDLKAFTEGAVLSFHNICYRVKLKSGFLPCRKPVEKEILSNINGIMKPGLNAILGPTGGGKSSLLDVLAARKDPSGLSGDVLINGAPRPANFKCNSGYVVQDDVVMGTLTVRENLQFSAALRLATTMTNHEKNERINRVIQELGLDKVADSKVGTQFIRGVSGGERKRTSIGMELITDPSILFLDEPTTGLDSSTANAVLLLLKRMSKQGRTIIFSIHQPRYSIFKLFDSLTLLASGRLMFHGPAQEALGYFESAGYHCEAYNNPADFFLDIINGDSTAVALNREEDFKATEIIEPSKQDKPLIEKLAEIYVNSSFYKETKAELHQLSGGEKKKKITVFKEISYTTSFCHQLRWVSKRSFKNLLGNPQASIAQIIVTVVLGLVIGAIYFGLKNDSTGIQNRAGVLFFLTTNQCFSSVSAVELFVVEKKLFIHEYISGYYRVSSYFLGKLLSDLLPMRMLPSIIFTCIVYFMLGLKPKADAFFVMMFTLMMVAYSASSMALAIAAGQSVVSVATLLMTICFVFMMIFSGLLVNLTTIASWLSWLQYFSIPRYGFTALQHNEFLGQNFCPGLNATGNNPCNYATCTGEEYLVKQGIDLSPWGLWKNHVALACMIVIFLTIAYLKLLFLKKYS

As usually defined, the AC50 is the concentration at which the activity in the assay is half-maximal. As to `Cc1ccc(N(C)C)cc1`, the outcome in [1], in [2], in assay [3], in assay [4], in assay [5] and in [6] was inactive. Also, the result in assay [7], in [9], in [10], in assay [11], in assay [12] and in assay [13] was inactive. Also, the call in assay [14], in [15] and in [16] was inactive. Moreover, in assay [8], the AC50 is 22.6 µM (active).
Consider `COC(=O)c1ccc(O)cc1`, for which, in assay [17], the AC50 is 50 µM (active). Besides, the molecule was called inactive in assay [1], in [2], in assay [3], in assay [4], in [6] and in assay [7]. Moreover, the molecule was classed as inactive in assay [8], in assay [9], in assay [10], in assay [11], in [13] and in assay [14]. In addition, the result in assay [15], in [18], in assay [19] and in assay [16] was inactive.
For the molecule `Cc1c(C(=O)O)c(O)cc2c1C(=O)c1c(O)c([C@@H]3O[C@H](CO)[C@@H](O)[C@H](O)[C@H]3O)c(O)c(O)c1C2=O`, the call in [17], in [1], in [2], in assay [3], in assay [4] and in [6] was inactive. In addition, the molecule was called inactive in assay [7], in assay [8], in [10], in assay [11], in assay [13] and in assay [14]. Moreover, the result in assay [15] and in assay [16] was inactive.
As to `Oc1ccc2c(c1)OC[C@@H](N1CCC(O)(c3ccc(F)cc3)CC1)[C@H]2O`, the call in assay [17], in [1], in [2], in assay [4], in assay [6] and in assay [7] was inactive. The result in assay [8], in assay [9], in assay [10], in assay [11], in assay [13] and in assay [14] was inactive. Besides, the call in assay [15], in assay [19] and in assay [16] was inactive.

For the origin of these results see PubChem BioAssay (EPA / NIEHS).
